Several values for one entry are separate records, joined by “and”; a condition that tells them apart may be missing. Equal entries are not always repeated. Inconclusive results are not listed. Activity calls are given as the source filed them. Unless noted, the call rests on the fitted dose curve.
Columns and labels:
[1] = qHTS assay to identify small molecule antagonists of the sonic hedgehog signaling (Shh) pathway (AID 1259369); further: nearly all actives have a fitted effect of over 45% in size; further: potency means the concentration at half of the fitted maximal effect
Method in brief: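 Inhibition of Shh signalling is measured as reduced Gli1-response-element firefly luciferase output in an NIH/3T3-derived stable reporter clone stimulated with conditioned medium for 24hr.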

[2] = target: Androgen receptor (Homo sapiens) (UniProt P10275); test: qHTS assay to identify small molecule agonists of the androgen receptor (AR) signaling pathway in the presence of an antagonist (AID 1259381); further: nearly all actives have a fitted effect of over 15% in size; further: potency means the concentration at half of the fitted maximal effect
Chain of Androgen receptor (Homo sapiens) (P10275 whole entry, looked up): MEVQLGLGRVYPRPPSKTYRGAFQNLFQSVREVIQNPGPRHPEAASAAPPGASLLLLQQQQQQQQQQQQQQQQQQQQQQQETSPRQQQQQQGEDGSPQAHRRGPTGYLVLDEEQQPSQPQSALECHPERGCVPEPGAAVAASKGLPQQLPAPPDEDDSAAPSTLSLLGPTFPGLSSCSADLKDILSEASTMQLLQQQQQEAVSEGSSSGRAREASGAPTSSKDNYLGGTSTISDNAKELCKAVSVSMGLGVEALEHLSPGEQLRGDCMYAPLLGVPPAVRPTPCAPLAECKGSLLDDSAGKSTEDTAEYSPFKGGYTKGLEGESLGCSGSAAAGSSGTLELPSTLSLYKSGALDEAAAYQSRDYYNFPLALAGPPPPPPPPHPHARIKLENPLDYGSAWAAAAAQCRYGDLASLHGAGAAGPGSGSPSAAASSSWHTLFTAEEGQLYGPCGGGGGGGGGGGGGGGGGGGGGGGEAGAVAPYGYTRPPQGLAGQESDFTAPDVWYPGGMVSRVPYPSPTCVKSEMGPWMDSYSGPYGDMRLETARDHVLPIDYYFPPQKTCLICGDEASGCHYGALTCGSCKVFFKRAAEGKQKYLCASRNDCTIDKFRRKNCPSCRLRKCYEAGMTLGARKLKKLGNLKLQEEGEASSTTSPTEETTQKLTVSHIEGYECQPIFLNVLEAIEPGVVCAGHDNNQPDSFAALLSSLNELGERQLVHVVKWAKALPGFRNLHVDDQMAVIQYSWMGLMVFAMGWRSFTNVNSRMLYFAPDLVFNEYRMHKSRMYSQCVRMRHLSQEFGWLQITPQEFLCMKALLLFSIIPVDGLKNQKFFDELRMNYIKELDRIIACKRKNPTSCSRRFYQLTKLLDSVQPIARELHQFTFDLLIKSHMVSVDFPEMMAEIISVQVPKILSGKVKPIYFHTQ
Method in brief: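 Cells are MDA-kb2 (human breast carcinoma, MMTV-luc, AR/GR responsive). Nilutamide is present at 3.0uM final throughout; compounds are added at 15 concentrations and incubated 16hr at 37C before ONE-Glo luminescence detection.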

[3] = qHTS assay to identify small molecule antagonists of the estrogen receptor beta (ER-beta) signaling pathway - cell viability counter screen (AID 1259382; active means well fitted curve in the direction sought with a large enough effect in the repeat runs; an effect the other way counts as inactive or inconclusive; further: nearly all actives have a fitted effect of over 55% in size; further: potency means the concentration at half of the fitted maximal effect)
Method in brief: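 Following a 6 hr plating period, HEK293T cells carrying a UAS-driven beta-lactamase reporter under ER-beta control received compounds and 1nM E2 (final). After 16 hr at 37C and 2 hr substrate loading, CellTiter-Glo luminescence indicated viability.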

[4] = target: Estrogen receptor (Homo sapiens) (UniProt P03372); test: qHTS assay to identify small molecule agonists of the estrogen receptor alpha (ER-alpha) signaling pathway in the presence of an antagonist (AID 1259383); further: nearly all actives have a fitted effect of over 15% in size; further: potency means the concentration at half of the fitted maximal effect; on activation: top concentration of the series differs between compounds
Chain of Estrogen receptor (Homo sapiens) (P03372 whole entry, looked up): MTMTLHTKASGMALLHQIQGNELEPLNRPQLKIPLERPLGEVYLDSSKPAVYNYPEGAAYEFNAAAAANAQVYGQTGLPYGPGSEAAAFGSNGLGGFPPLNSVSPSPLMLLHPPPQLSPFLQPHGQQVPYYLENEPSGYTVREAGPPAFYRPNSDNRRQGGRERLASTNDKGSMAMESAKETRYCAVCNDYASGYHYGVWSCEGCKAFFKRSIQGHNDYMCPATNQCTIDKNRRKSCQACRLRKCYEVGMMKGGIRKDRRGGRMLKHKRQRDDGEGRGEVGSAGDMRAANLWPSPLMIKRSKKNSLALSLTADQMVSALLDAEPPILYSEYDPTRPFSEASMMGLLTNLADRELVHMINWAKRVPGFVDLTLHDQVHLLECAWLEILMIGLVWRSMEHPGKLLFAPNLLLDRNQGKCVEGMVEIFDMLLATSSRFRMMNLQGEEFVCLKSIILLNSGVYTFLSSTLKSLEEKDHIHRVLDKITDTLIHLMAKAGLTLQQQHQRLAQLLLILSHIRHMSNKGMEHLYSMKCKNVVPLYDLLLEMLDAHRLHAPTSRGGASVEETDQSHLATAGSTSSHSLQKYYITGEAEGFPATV
Method in brief: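 Cells are hormone-deprived for 5 days (charcoal-stripped FBS, no phenol red), plated for 24hr, spiked with 10.0nM ICI-182,780, then dosed at 15 concentrations. After 22hr at 37C, ONE-Glo luminescence reports ERE-luciferase activity.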

[5] = qHTS assay to identify small molecule agonists or antagonists of the thyroid stimulating hormone receptor (TSHR) signaling pathway - wild type cell line counter screen (AID 1259384)
Method in brief: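 Wild-type Hek293 cells, 800/well, 18 h at 37C, then compound with Ro20-1724 for 30 min RT. cAMP by HTRF (cAMP-d2/anti-cAMP cryptate), 1 h RT, fluorescence read. 15 concentrations, triplicates.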

[6] = target: Thyrotropin receptor (Homo sapiens) (UniProt P16473); test: qHTS assay to identify small molecule antagonists of the thyroid stimulating hormone receptor (TSHR) signaling pathway (AID 1259385); further: nearly all actives have a fitted effect of over 20% in size; further: potency means the concentration at half of the fitted maximal effect
Chain of Thyrotropin receptor (Homo sapiens) (P16473 whole entry, looked up): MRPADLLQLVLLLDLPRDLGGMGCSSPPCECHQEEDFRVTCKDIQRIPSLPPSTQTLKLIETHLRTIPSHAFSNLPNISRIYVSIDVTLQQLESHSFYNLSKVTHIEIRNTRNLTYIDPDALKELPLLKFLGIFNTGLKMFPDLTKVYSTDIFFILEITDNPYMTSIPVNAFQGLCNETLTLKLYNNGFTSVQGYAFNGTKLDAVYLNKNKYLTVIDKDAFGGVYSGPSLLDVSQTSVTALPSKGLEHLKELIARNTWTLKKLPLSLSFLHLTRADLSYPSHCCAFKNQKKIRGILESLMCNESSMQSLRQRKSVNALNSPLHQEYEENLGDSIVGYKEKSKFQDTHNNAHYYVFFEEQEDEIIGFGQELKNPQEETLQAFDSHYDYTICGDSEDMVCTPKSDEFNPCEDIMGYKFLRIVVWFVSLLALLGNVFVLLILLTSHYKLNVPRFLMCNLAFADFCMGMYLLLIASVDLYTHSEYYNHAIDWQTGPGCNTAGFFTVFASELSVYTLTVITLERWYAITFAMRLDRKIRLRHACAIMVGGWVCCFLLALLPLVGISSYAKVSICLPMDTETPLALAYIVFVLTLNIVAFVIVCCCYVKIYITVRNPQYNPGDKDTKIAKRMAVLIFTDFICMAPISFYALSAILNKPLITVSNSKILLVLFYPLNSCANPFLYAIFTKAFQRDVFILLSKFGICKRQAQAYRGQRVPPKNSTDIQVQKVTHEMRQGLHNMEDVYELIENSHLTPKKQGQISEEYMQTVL
Method in brief: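 TSHR-HEK293 cells (800/well) plated 18 h, then compounds with Ro20-1724 and TSH at 1.5 ng/mL final, 30 min at room temperature. cAMP quantified by HTRF (cAMP-d2/anti-cAMP-cryptate, 1 h); 15 concentrations in triplicate.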

[7] = target: Estrogen receptor beta (Homo sapiens) (UniProt Q92731); test: qHTS assay to identify small molecule agonists of the estrogen receptor beta (ER-beta) signaling pathway (AID 1259377; active means well fitted activation curve with a large enough effect in the signal ratio in the repeat runs, not every such curve was filed as active; the % refers to the signal ratio; further: potency means the concentration at half of the fitted maximal effect)
Chain of Estrogen receptor beta (Homo sapiens) (Q92731 whole entry, looked up): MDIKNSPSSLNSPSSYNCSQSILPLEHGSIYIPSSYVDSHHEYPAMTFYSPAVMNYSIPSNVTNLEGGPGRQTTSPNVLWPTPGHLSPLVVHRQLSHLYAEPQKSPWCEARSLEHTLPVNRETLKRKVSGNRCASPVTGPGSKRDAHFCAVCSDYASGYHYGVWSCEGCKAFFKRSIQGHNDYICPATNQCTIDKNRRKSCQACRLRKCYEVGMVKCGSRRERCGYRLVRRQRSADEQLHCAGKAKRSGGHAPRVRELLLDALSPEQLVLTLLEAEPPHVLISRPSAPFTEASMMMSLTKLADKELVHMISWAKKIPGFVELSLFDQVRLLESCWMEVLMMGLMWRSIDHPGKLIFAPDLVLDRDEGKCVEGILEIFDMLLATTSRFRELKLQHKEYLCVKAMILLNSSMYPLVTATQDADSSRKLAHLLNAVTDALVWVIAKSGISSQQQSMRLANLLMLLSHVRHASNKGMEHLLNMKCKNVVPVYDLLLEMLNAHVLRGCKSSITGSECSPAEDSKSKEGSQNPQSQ
Method in brief: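 Read-out: beta-lactamase FRET fluorescence. Cell line: ER-beta-UAS-bla HEK293T in 2% charcoal-stripped FBS. Exposure: 16 hr at 37C. Substrate step: 2 h at room temperature.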

[8] = target: Estrogen receptor beta (Homo sapiens) (UniProt Q92731); test: qHTS assay to identify small molecule antagonists of the estrogen receptor beta (ER-beta) signaling pathway (AID 1259378; active means well fitted inhibition curve with a large enough effect in the signal ratio in the repeat runs, not every such curve was filed as active; the % refers to the signal ratio; further: potency means the concentration at half of the fitted maximal effect)
Method in brief: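 ER-beta-UAS-bla HEK293T cells in 2% charcoal-stripped FBS medium treated with compound plus 1nM final 17-beta-estradiol for 16 hr at 37C. Beta-lactamase reporter read by FRET substrate fluorescence after 2 hours at room temperature.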

[9] = qHTS assay to identify small molecule agonists of the androgen receptor (AR) signaling pathway in the presence of an antagonist - cell viability counter screen (AID 1259379; active means well fitted curve in the direction sought with a large enough effect in the repeat runs; an effect the other way counts as inactive or inconclusive; further: nearly all actives have a fitted effect of over 25% in size; further: potency means the concentration at half of the fitted maximal effect)
Method in brief: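 Fluorescence from CellTiter-Fluor, added after 15 hr and read 1 hr later, gave cell viability. Cells were MDA-kb2 exposed to compounds (15 concentrations) in the presence of 3.0uM nilutamide at 37C, 0% CO2.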

[10] = qHTS assay to identify small molecule agonists of the estrogen receptor beta (ER-beta) signaling pathway - cell viability counter screen (AID 1259380; active means well fitted curve in the direction sought with a large enough effect in the repeat runs; an effect the other way counts as inactive or inconclusive; further: nearly all actives have a fitted effect of over 30% in size; further: potency means the concentration at half of the fitted maximal effect)
Method in brief: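 Same-well viability counter screen. Cells: ER-beta-UAS-bla HEK293T, plated 6 hr before compound, in 2% charcoal-stripped FBS. Compound exposure 16 hr, 37C; viability by CellTiter-Glo luminescence after 30 min at room temperature.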

Measured: Potency

c1ccc2cc3c(cc2c1)-c1cccc2cccc-3c12
inactive: [1] | [2] | [3] | [4] | [5] | [6]

CC(=O)OC1(c2ccccc2)CCN(CCc2ccccc2)CC1
inactive: [7] | [8] | [3] | [5] | [6]
active: [9] 70.3 µM

COP(=O)(OC)SCn1c(=O)oc2cc(Cl)cnc21
inactive: [1] | [2] | [3] | [4] | [5]

BrC(Br)C(Br)(Br)Br
active: [1] 61.5 µM
inactive: [3] | [4] | [5] | [6]

CC(=O)O[C@H]1CC[C@@]2(C)C(=CC[C@@H]3[C@@H]2CC[C@]2(C)C(=O)CC[C@@H]32)C1
active: [7] 1.72 µM | [10] 48.6 µM | [4] 8.63 µM
inactive: [9] | [2] | [3] | [5]

Clc1ccc(CCC(Cn2ccnc2)Sc2c(Cl)cccc2Cl)cc1 (stereo not given)
inactive: [5] | [6]
active: [1] 2.98 µM | [10] 29.8 µM | [3] 33.5 µM

ClC1=C(Cl)[C@]2(Cl)[C@@H]3[C@@H]4C[C@@H]([C@H]5O[C@@H]45)[C@@H]3[C@@]1(Cl)C2(Cl)Cl
inactive: [4] | [5]
active: [1] 21.7 µM

CC(C)(C)C(O)C(Oc1ccc(-c2ccccc2)cc1)n1cncn1 (stereo not given)
active: [1] 12.2 µM
inactive: [2] | [4] | [5]

Nc1ccc(Cl)cc1C(=O)c1ccccc1
active: [8] 30.6 µM
inactive: [7] | [4] | [5] | [6]

CC(C)(O)c1cnn2c(-c3ccc(F)c(-c4c(F)cccc4C#N)c3)cnc2n1
active: [1] 4.33 µM | [10] 27.3 µM
inactive: [2] | [3] | [5]

c1ccc2c(c1)[nH]c1cnccc12
not listed: [1] | [2] | [10]
inactive: all other assays above

Clc1ccc(CSC(Cn2ccnc2)c2ccc(Cl)cc2Cl)cc1 (stereo not given)
inactive: [1] | [5]
active: [10] 13.3 µM | [3] 13.3 µM

O=[N+]([O-])c1c2ccccc2cc2ccccc12
inactive: [5]
active: [1] 67.8 µM

O=c1[nH]c2ccccc2n1C1CCN(CCCC(c2ccc(F)cc2)c2ccc(F)cc2)CC1
inactive: [7] | [4] | [5]
active: [8] 17.2 µM | [9] 24.3 µM | [10] 27.3 µM and 21.1 µM | [3] 30.6 µM and 29.8 µM

CC(=O)/C=C/c1ccc2c(c1)OCO2
active: [1] 17.3 µM
inactive: [2] | [6]

Cc1cc(C(C)(C)c2cc(C)c(O)c(C)c2)cc(C)c1O
inactive: [1] | [2] | [5] | [6]
active: [10] 52.7 µM | [3] 26.4 µM

Nc1ccc(Cc2ccc(N)c(Cl)c2)cc1Cl
inactive: [4] | [5] | [6]
active: [1] 21 µM | [10] 18.7 µM | [3] 46.9 µM

Oc1c(Cl)c(Cl)cc(Cl)c1Cl
inactive: [2] | [3] | [4] | [5] | [6]

CN(C)C1CSSSC1
inactive: [9] | [10] | [3] | [4] | [5] | [6]

Cn1cc(C2=C(c3cn(C4CCN(Cc5ccccn5)CC4)c4ccccc34)C(=O)NC2=O)c2ccccc21
inactive: [10] | [3] | [5] | [6]
active: [9] 11.9 µM

CCC(C)(C)C(=O)OC1=C(c2ccc(Cl)cc2Cl)C(=O)OC12CCCCC2
inactive: [9] | [2] | [3] | [4] | [5] | [6]

COS(=O)(=O)c1ccc(C)cc1
not listed: [1] | [7] | [8]
inactive: all other assays above

CCOP(=O)(NC(C)C)Oc1ccc(SC)c(C)c1 (stereo not given)
inactive: [9] | [2] | [3] | [5]

ClC1=C(Cl)C2(Cl)C3C(Cl)C=CC3C1(Cl)C2(Cl)Cl (stereo not given)
inactive: [7] | [9] | [3] | [4] | [5] | [6]

CS(=O)(=O)c1ccc(C(=O)C2C(=O)CCCC2=O)c([N+](=O)[O-])c1
inactive: [8] | [9] | [4] | [5]

Oc1ccc(I)cc1
inactive: [9] | [10] | [3] | [4] | [5] | [6]

O=c1c(C2CC(c3ccc(-c4ccc(Br)cc4)cc3)Cc3ccccc32)c(O)sc2ccccc12 (stereo not given)
active: [9] 29.8 µM
not listed: [1] | [8] | [10]
inactive: all other assays above

Oc1cccc(-c2ccccc2)c1
active: [7] 17.2 µM
not listed: [1] | [2] | [8]
inactive: all other assays above

CC(C)N1C(=O)N(c2ccccc2)CSC1=NC(C)(C)C
inactive: [9] | [2] | [4] | [5]
active: [10] 54.5 µM

COc1cc(C=O)cc2c1[C@H](COC(N)=O)[C@]1(OC(C)=O)ON2C[C@H]2[C@@H]1N2C(C)=O
inactive: [4] | [5] | [6]
active: [9] 27.3 µM

CC(C)CCCCCCCOP(=O)(Oc1ccccc1)Oc1ccccc1
inactive: [9] | [4] | [5]

O=c1ssc(Cl)c1Cl
active: [9] 68.6 µM
inactive: [4]

Cc1cc(SCc2sc(-c3ccc(C(F)(F)F)c(F)c3)nc2C)ccc1OCC(=O)O
inactive: [9] | [4]
active: [10] 15.4 µM | [3] 13.7 µM

CCCCOCN(C(=O)CCl)c1c(CC)cccc1CC
active: [6] 61.1 µM
inactive: [9] | [2] | [3] | [4] | [5]

C=CC(=O)OCCCCOC(=O)C=C
active: [9] 54.5 µM
inactive: [10] | [4] | [5] | [6]

[Cl][Sb]([Cl])[Cl]
inactive: [7] | [3] | [5]
active: [9] 24.3 µM

CCOCCOC(C)=O
inactive: [9] | [3] | [4] | [5]

CC(Cl)CN(C)C (stereo not given)
not listed: [1] | [7] | [8]
inactive: all other assays above

Cn1[nH]nnc1=S
not listed: [1] | [2] | [7]
inactive: all other assays above

CC(C)[C@H](C(=O)O[C@H](C#N)c1cccc(Oc2ccccc2)c1)c1ccc(Cl)cc1
inactive: [8] | [9] | [5] | [6]

CCS(=O)(=O)c1cccnc1S(=O)(=O)NC(=O)Nc1nc(OC)cc(OC)n1
inactive: [9] | [10] | [3] | [5] | [6]

S=C=Nc1cccc2ccccc12
inactive: [9] | [2] | [4] | [5]
active: [3] 67.9 µM

C[C@]12Cc3nonc3C[C@@H]1CC[C@@H]1[C@@H]2CC[C@@]2(C)[C@H]1CC[C@]2(C)O
active: [8] 18.8 µM | [2] 0.0237 µM | [3] 29.8 µM
inactive: [4] | [5] | [6]

Cc1c(Cl)c(=O)oc2cc(OP(=O)(OCCCl)OCCCl)ccc12
inactive: [7] | [10] | [3] | [4] | [5] | [6]

CC(=O)[O-].[Tl+]
active: [10] 2.75 µM | [3] 38.8 µM
inactive: [9]

Oc1ccc2ccc3cccc4ccc1c2c34
inactive: [7] | [9] | [3] | [5] | [6]

CC(C)(C)c1ccc(CSc2cnn(C(C)(C)C)c(=O)c2Cl)cc1
inactive: [3] | [4] | [5]
active: [9] 0.0433 µM

CCOC(=O)C1(c2ccccc2)CCN(CCC(C#N)(c2ccccc2)c2ccccc2)CC1
not listed: [1] | [8] | [10]
inactive: all other assays above

Nc1ccccc1C(=O)Oc1ccc2ccccc2c1
active: [4] 2.17 µM
inactive: [9] | [2] | [3] | [5]

Fc1ccc(Oc2ccnc3cc(Cl)cc(Cl)c23)cc1
inactive: [9] | [10] | [3] | [5]

C[C@]12CC[C@H]3[C@@H](CCC4=CC(=O)CC[C@@]43C)[C@@H]1CC[C@@H]2O
active: [7] 5.41 µM
inactive: [9] | [3] | [4] | [5] | [6]

O=S(=O)(c1ccc(Cl)cc1)c1ccc(Cl)cc1
inactive: [7] | [9] | [3] | [4] | [5]

C[C@@H](Oc1ccc(Cl)cc1Cl)C(=O)O
inactive: [9] | [10] | [3] | [4] | [5] | [6]

Nc1ccc(Sc2ccc(N)cc2)cc1
inactive: [9] | [4] | [5] | [6]

CCCCCCCCc1ccc(O)cc1
inactive: [9] | [2] | [5] | [6]
active: [10] 15.4 µM

From PubChem BioAssay (Tox21)
